Results on 40 compounds are retold here after the supplement of paper PMC10042075.

“And” between values parts separate entries of the source, which are not always exact repeats. Equal entries are not always repeated. Structures can show the parent of a compound that is named as a salt.

The test relates to LASCPC-01. Description: cell viability relative to DMSO control (fraction); higher = less growth inhibition (more viable cells). Conditions: 2 µM; 72 h. How it is done: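 High-throughput single-dose screen in the LASCPC-01 NEPC cell line in 384-well plates. Cells were treated with each compound at 2 µM for 72 h, and viability was read by CellTiter-Glo luminescence. Values are normalised to the DMSO control (compound/DMSO) from three replicates; only the 5-HT-related subset of the 7315-compound library is given.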
In turn, `CC(N)Cc1c[nH]c2ccc(OCc3cccs3)cc12` (stereo not given) gave a cell viability of 1.18.
In turn, `NCCc1c[nH]c2ccc(O)cc12` [Serotonin hydrochloride] had a cell viability of 0.606.
Next, `CC(N)Cc1cccc(C(F)(F)F)c1` (single isomer, unassigned; (+)) [(+)-Norfenfluramine hydrochloride]: 1.09.
Turning to `NCCc1c[nH]c2ccccc12` [Tryptamine hydrochloride], the cell viability is 0.96.
In turn, `O=c1ccc2cc3ccoc3c(O)c2o1` [Xanthotoxol] gave a cell viability of 1.15.
`COc1ccc2c(c1OC)CN1CCc3cc4c(cc3C1C2)OCO4` (stereo not given) [Tetrahydroberberine THB] returned a cell viability of 0.961.
The compound `CNCCc1c[nH]c2ccc(O)cc12` [N-omega-Methyl-5-hydroxytryptamine oxalate salt] yielded a cell viability of 1.11.
In the case of `O=S1(=O)N(CCN2CC=C(c3c[nH]c4cc(F)ccc34)CC2)c2cccc3c2N1CCC3`, the cell viability was determined as 0.982.
`COc1cc2c3c(c1OC)-c1ccccc1C[C@H]3N(C)CC2` [Nuciferine] had a cell viability of 0.818.
In turn, `O=[N+]([O-])c1ccc2nc(N3CCNCC3)ccc2c1` [Quipazine,6-nitro-,maleate] yielded a cell viability of 1.04.
With `Clc1ccc(C(OCCN2CCCCC2)c2ccccc2)cc1` (stereo not given) [Cloperastine hydrochloride] the figure was 0.924; with `COc1cc(N)c(Cl)cc1C(=O)NC1CN2CCC1CC2` (stereo not given) [Zacopride hydrochloride], 0.366; with `CN1CCN(c2nc3ccccc3nc2Cl)CC1`, 0.966.
With `CN1CCC(c2c[nH]c3ccc(O)cc23)CC1`, the cell viability is 0.966 and 0.511.
Consider `C[N+]1(C)C2CCC1CC(OC(=O)c1c[nH]c3ccccc13)C2` (stereo not given) [3-Tropanylindole-3-carboxylate methiodide], for which the cell viability was 0.906.
As for `CCCN(CCC)C1CCc2cccc(O)c2C1` (stereo not given), the cell viability was found to be 0.92.
With `CC[C@@H](CO)NC(=O)[C@@H]1C=C2c3cccc4c3c(cn4C)C[C@H]2N(C)C1` [Methysergide maleate] the figure was 1.1; with `CCCN(CCC)[C@@H]1CCc2cccc(O)c2C1` [R-(+)-8-Hydroxy-DPAT hydrobromide], 1.03; with `NCCc1c[nH]c2ccc(C(N)=O)cc12` [5-Carboxamidotryptamine maleate], 1.1.
`C[C@H]1CNCCc2ccc(Cl)cc21` [Lorcaserin HCl] gave a cell viability of 1.18.
In turn, `CN1C(=O)COc2c(C(=O)NC3CN4CCC3CC4)cc(Cl)cc21` (stereo not given) [Azasetron hydrochloride] yielded a cell viability of 1.44.
For the compound `COc1ccc(C(CN(C)C)C2(O)CCCCC2)cc1` (stereo not given) [Venlafaxine hydrochloride], the cell viability is 1.06.
With `CN1C[C@H](CNC(=O)OCc2ccccc2)C[C@@H]2c3cccc4c3c(cn4C)C[C@H]21` [Metergoline] the figure was 0.997; with `COc1ccc2[nH]cc(C3=CCNCC3)c2c1`, 0.776; with `COc1ccc(C(CN(C)C)C2(O)CCCCC2)cc1` (stereo not given) [Venlafaxine], 1.04.
With `Clc1ccc([C@]23CNC[C@H]2C3)cc1Cl` [Amitifadine hydrochloride] the figure was 0.896; with `NCCc1c[nH]c2ccc(O)cc12` [Serotonin HCl], 0.977; with `CCCN(CCC)C1CCc2cccc(O)c2C1` (stereo not given) [(?-8-Hydroxy-DPAT hydrobromide], 1.16.
As for `c1ccc2c(N3CCNCC3)cccc2c1` [1-(1-Naphthyl)piperazine hydrochloride], the cell viability was 1.08.
With `COc1ccc2[nH]cc(CCN)c2c1` [O-Methylserotonin hydrochloride] the figure was 0.981.
Take `N#Cc1ccc(N2CCN(C(=O)COc3ccc4[nH]cc(CCN)c4c3)CC2)cc1` [Donitriptan monohydrochloride]: the cell viability turned out to be 1.08.
On to `CC(N)Cc1c[nH]c2ccc(O)cc12` (stereo not drawn) [alpha-Methyl-5-hydroxytryptamine maleate], for which the cell viability is 1.03.
`CN1CCN(c2cccc3[nH]c(=O)oc23)CC1` [Pardoprunox hydrochloride] showed a cell viability of 1.03.
Next, `C[C@H](N)CN1CCc2ccc(Br)cc21` [VER-3323 hemifumarate salt]: 1.16; `Cc1[nH]c2ccc(O)cc2c1CCN` [2-Methyl-5-hydroxytryptamine maleate]: 0.982.
Next, `NCCc1c[nH]c2ccccc12` [Tryptamine]: 1.08; `CN1C[C@H](C(=O)N[C@]2(C)O[C@@]3(O)[C@@H]4CCCN4C(=O)[C@H](Cc4ccccc4)N3C2=O)C[C@@H]2c3cccc4[nH]cc(c34)C[C@H]21` [Dihydroergotamine methanesulfonate]: 1.18.
Compound `COc1ccccc1N1CCNCC1` [1-(2-Methoxyphenyl)piperazine hydrochloride] displayed a cell viability of 0.869.
Next, `CN1c2ccccc2C(NCCCCCCC(=O)O)c2ccc(Cl)cc2S1(=O)=O` (stereo not given) [Tianeptine sodium]: 0.963.
For `CN1CCC[C@@H]1Cc1c[nH]c2ccc(Nc3ncccc3[N+](=O)[O-])cc12`, the cell viability amounted to 0.897.
